Shown is part of a subset that was picked to be rich in hits.
ERK EGF inh – blocks ERK signaling stimulated by EGF; HEK293-V1b, EGF-stimulated phospho-ERK AlphaScreen; Potency, µM (doses to about 11.5 µM), inactives show at the top dose activity change, negative = inhibition, usual class: inhibitors; hit rate 0.41% among 130,000;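 also: potency is read from the fitted curve at half-maximal effect; plate controls were stimulated vehicle wells for no effect and unstimulated vehicle basal for full effect; nearly all actives have a fitted effect of over 55% in size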
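Cell line HEK293 (stable V1b), low serum overnight. Pretreatment: compound 30 min, 37C. EGF 25 nM, 5 min. Detection: SureFire AlphaScreen, 5 h RT. AC50 via standard Hill equation.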
ERK pERK EGF – reduces EGF-stimulated ERK phosphorylation in HEK293 cells; Potency, µM (series often up to 57.5 µM), inactives show top-dose activity change, negative = inhibition, usual class: inhibitors; hit rate 60% among 60; AID 1725; shares compounds with ERK EGF inh; HEK293 EGF-stimulated ERK phosphorylation, AlphaScreen
cRaf kinase inh – blocks human c-Raf kinase activity; shares compounds with ERK EGF inh; c-Raf kinase inhibition, homogeneous biochemical assay; activity change, negative = inhibition, % at 76.9 µM; 70 tested, under 10 active
Target sequence (P04049 whole entry, looked up): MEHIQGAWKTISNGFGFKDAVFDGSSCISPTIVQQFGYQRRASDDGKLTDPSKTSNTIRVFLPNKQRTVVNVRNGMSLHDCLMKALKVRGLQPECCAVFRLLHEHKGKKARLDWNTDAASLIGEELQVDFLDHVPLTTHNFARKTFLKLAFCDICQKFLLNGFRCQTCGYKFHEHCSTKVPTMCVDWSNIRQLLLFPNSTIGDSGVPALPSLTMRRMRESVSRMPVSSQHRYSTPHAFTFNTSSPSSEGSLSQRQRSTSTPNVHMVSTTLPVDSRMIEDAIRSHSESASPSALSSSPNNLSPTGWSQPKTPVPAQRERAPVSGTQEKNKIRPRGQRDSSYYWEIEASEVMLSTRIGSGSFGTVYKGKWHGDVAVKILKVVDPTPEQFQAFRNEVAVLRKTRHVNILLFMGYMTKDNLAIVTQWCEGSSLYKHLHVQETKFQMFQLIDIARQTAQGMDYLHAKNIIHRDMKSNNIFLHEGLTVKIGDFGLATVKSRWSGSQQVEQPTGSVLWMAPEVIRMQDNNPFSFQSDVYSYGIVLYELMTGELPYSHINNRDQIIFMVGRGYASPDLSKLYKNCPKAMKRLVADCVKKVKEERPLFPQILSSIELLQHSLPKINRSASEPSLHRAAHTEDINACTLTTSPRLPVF
MEK inh – MEK1 (human) kinase inhibition | 70 tested, under 10 active | Potency, µM (highest dose often 76.9 µM), inactives show at the top dose activity change, negative = inhibition, most hits filed as inhibitors | shares compounds with ERK EGF inh | homogeneous MEK kinase activity assay, ERK pathway
Starred values were filed as active, the others as inactive; [ ] = remark or other dose. Calls follow the shape of the dose curve; as a rule, active = well fitted curve in the direction sought with a large enough effect; inconclusive = small, poorly fitted or top-dose-only effect, or another doubt; inactive = no such curve, though single readings can be large; an effect the other way counts as inactive or inconclusive.

`CCN(CCCNC(=O)CC1Oc2ccc(C)cc2NC1=O)Cc1ccccc1` (centres undefined) gave ERK EGF inh 1%.
Cc1cc(NS(=O)(=O)c2ccc(NC(=S)NCc3ccccc3)cc2)no1 was read as ERK EGF inh -3%.
CSc1nnnn1-c1ccc(Cl)cc1 was read as ERK EGF inh -7%.
Screening O=C(c1ccccc1)C(Sc1ncn[nH]1)c1ccccc1 (centres undefined) returned ERK EGF inh 2%.
`Cc1ccc(NC(=O)COC(=O)CN2C(=O)c3ccccc3C2=O)cc1S(=O)(=O)N(C)C` gave ERK EGF inh 2%.
For CCn1c(CN2CCN(CCO)CC2)nc2ccccc21 the results were ERK EGF inh -1%.
Screening Cc1ccccc1C(=O)NC(CC(C)C)C(=O)Nc1ccc(S(N)(=O)=O)cc1 (centres undefined) returned ERK EGF inh 0%.
For CC(=O)c1ccc(N2CCN(C(=O)c3cc(C)on3)CC2)cc1 the results were ERK EGF inh 7%.
Screening COc1ccc(-c2nc3cnc(N(C)C)nc3n(CCc3ccccc3)c2=O)cc1 returned ERK EGF inh inconclusive, ERK pERK EGF inconclusive, cRaf kinase inh 1 and MEK inh -4%.
CCOc1cc(/C=N/NC(=O)c2cc(C3CC3)[nH]n2)ccc1O was read as ERK EGF inh 1%.
Cc1ccc(Nc2ncnc3sc(C)c(C)c23)cc1 was read as ERK EGF inh 8.9µM*, ERK pERK EGF 11µM*, cRaf kinase inh inconclusive and MEK inh -18%.
Cc1ccc(O)c(C(=O)c2cc(C#N)c(=O)n(Cc3ccccc3)c2)c1 was read as ERK EGF inh 0%.
`O=C1c2ccccc2C(=O)c2c(O)ccc(O)c21` gave ERK EGF inh -11%.
For CCOc1ccc(CN(C(=O)c2cc3ccccc3oc2=O)C2CC2)cc1 the results were ERK EGF inh 6%.
`C=CCNC1=C(Cl)C(=O)c2ccccc2C1=O` gave ERK EGF inh -8%.
For O=C(NC1CCCCC1)c1ccccc1C(F)(F)F the results were ERK EGF inh 3%.
Screening COc1ccc(-c2[nH]ncc2C=O)cc1 returned ERK EGF inh 4%.
For COC(=O)c1cc(OC)c(OC)cc1NC(=S)N1CCCC1 the results were ERK EGF inh -23%.
For COC1=C(OC)C(=O)c2ccccc2C1=O the results were ERK EGF inh 10%.
`Cc1ccc2c(c1)S/C(=C/c1ccc[n+](C)c1)N2CCO` gave ERK EGF inh -5%.
For CC1(C)CC[C@]2(C(=O)O)CC[C@@]3(C)C(=CCC4[C@@]5(C)CCC(O)[C@@](C)(CO)C5CC[C@@]43C)C2C1 (some centres undefined) the results were ERK EGF inh 10%.
COc1cc(CNC2CCCCCCC2)cc(Br)c1OCC#N was read as ERK EGF inh -3%.
O=c1c2[nH]c3ccc(F)cc3c2ncn1CCC1=CCCCC1 was read as ERK EGF inh -1%[57.5 µM].
Screening CC(=O)n1cc([C@H]2C=C(C(=O)NCc3ccccc3)O[C@@H](OCCCCO)C2)c2ccccc21 returned ERK EGF inh -17%[57.5 µM].
Screening Cc1ccc2cc(CCNC(=O)C(C)C)c(=O)[nH]c2c1C returned ERK EGF inh -2%.
